Screens deposited in PubChem BioAssay by Johns Hopkins Ion Channel Center.
Hits are enriched below; roughly 2.3% of the tested compounds scored in any of these assays.
TMEM16A inh = mouse TMEM16A channel inhibition, primary screen. Q8BHY3. HEK293 TMEM16A/YFP iodide influx fluorescence, ionomycin. normalized B-score (activity score, 25-100; higher = stronger inhibition) at 10 µM. 1.2% of 310,000 active. AID 588511;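 active = ratio plate-corrected score three or more library SD toward inhibition, starting fluorescence score within five deviations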;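 note: score derived from kinetic fluorescence span divided by baseline fluorescence per well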
ANO1 activ = mouse TMEM16A channel activation, primary screen; 0.3% of 340,000 active; HEK293 TMEM16A/YFP-H148Q/I152L, iodide quench fluorescence; active compounds read low; AID 623877; B-score at 10 µM; Q8BHY3;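 active = fluorescence-ratio B-score plate-corrected deviation score at least 3 library SD below zero, with starting fluorescence score within 5 deviations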;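 note: channel opened by trigger with iodide after compound preincubation; score built on the fluorescence ratio of max minus min over baseline; more negative score means more quench and so TMEM16A activation or potentiation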
CHT allo act = allosteric activators of human choline transporter CHT | Q9GZV3 | CHT-expressing cells, membrane potential dye, choline EC20; active compounds read high; LV-AA mutant CHT in HEK293 cells | B-score at 10 µM | 0.49% of 310,000 active | AID 488977;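 active = initial fluorescence not abnormally high and integrated response B-score, plate-corrected, over 3 SD above library mean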
CHT block = inhibitors of human choline transporter CHT. CHT-expressing cells, membrane potential dye, choline response; active compounds read low. AID 488975. 0.86% of 310,000 active. B-score at 10 µM. Q9GZV3;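 active = B-score over 3 SD under the library average, and starting fluorescence ratio not unusually high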;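 note: choline stimulus applied at its EC90 after an EC20 pre-addition; B-score computed on integrated fluorescence ratio after choline addition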
Starred values were filed as active, the others as inactive; i = inactive; x = no result shown.

SMILES	TMEM16A inh	ANO1 activ	CHT allo act	CHT block
CCc1cccc(NC(=S)N2CCC(c3ccccc3)C2)c1 (configuration not stated)	i	-5.7*	i	i
CCOC(=O)Nc1cccc(NC(=O)c2ccccc2F)c1	i	-10*	i	i
O=C1N(Cc2cccc(Cl)c2)C[C@@H]2C[C@@H](c3ccccn3)N3CCC[C@@]123	i	i	i	i
O=C(N/N=C/c1cc([N+](=O)[O-])cc(Br)c1O)C12CC3CCC(CC(C3)C1)C2	100*	i	i	i
COc1cccc(CN2CCN(CC(=O)NCCc3ccccc3)CC2)c1	i	i	i	i
O=C(Nc1ccc(Br)cc1)C1CC(c2c(F)cccc2Cl)=NO1 (configuration not stated)	25*	i	i	i
Cc1ccnc(NS(=O)(=O)c2ccc(NS(=O)(=O)c3cc(Cl)ccc3Cl)cc2)n1	i	-29*	i	i
COc1ccc(C(=O)c2nccc3cc(OC)c(OC)cc23)cc1OC	x	i	x	x
O=C(Cn1cnc2c(oc3ccccc32)c1=O)N1CCCc2ccccc21	i	i	i	i
O=[N+]([O-])c1cc(C(F)(F)F)ccc1NCCc1c[nH]c2ccccc12	i	i	i	i
COc1ccc(N(Cc2ccccc2)C(=O)CSc2nnc(Cn3nnc4ccccc43)o2)cc1	i	i	i	i
Cn1c(Cc2cccs2)nnc1SCC(=O)N1CCCc2ccccc21	i	i	i	i
COC(=O)c1c(NC(=O)CCc2ccc(C)o2)sc(C)c1C	100*	i	i	i
CC(=O)N1Cc2ccccc2CC1C(=O)NCc1ccccc1F (configuration not stated)	i	i	i	i
CCn1c2ccc(C)cc2c2nnc(SCCN3CCOCC3)nc21	i	i	i	i
N#CC(C#N)=C1C=CC=CN1/C(=C\c1ccccc1Cl)C(=O)c1ccccc1	i	-8.4*	i	i
COc1ccc(Cl)cc1C(=O)NNC(=O)c1ccncc1	i	i	i	i
CCOC(=O)c1c(N)sc(N)c1C(=O)OCC	i	i	i	i
COc1ccc(N/C=C/C(=O)c2ccc(C)cc2)c([N+](=O)[O-])c1	i	-7.2*	i	i
CC1CCCC(C)N1C(=C(Cl)Cl)C(=C1SCCS1)[N+](=O)[O-] (configuration not stated)	i	-15*	i	i
CSCC(C)N1CCC(Oc2cccc(C(=O)NCc3ccccn3)c2)CC1 (configuration not stated)	i	i	i	-17*
CCCCC(CC)C(=O)Nc1ncc([N+](=O)[O-])s1 (configuration not stated)	100*	i	i	i
O=C(COC(=O)c1ccc(O)cc1O)Nc1cc(-c2ccccc2)nn1-c1ccccc1	i	i	i	i
CN(C)S(=O)(=O)c1ccc(NC(=O)C2COc3ccccc3O2)cc1 (configuration not stated)	i	i	i	i
COc1ccc(C(=O)/C(C#N)=N/Nc2ccc([N+](=O)[O-])cc2)cc1	25*	i	i	i
SMILES	TMEM16A inh	ANO1 activ	CHT allo act	CHT block
CC1CC(C)C[N+](=C2C=C(N3CCCC3)CC(C)(C)C2)C1 (configuration not stated)	x	i	x	x
COCCN(C(=O)CSc1nnc(-c2ccncc2)n1C)c1c(N)n(CC(C)C)c(=O)[nH]c1=O	x	i	x	x
COc1ccc(OC)c(/C=C2\SC(N3CCCC(C)C3)=NC2=O)c1 (configuration not stated)	100*	i	i	i
CSc1ccc(NC(=O)Nc2cccn(Cc3ccccc3)c2=O)cc1	100*	i	i	i
CCCCc1nc2cc(C(=O)N3CCN(c4cnccn4)CC3)ccc2o1	i	i	i	-9.7*
CCN(CC)S(=O)(=O)c1cc(-c2nnc(-c3ccc(Br)cc3)o2)ccc1Br	i	i	i	i
COc1ccc(-c2c[n+]3c(n2-c2ccccc2)CCCCC3)cc1	i	i	i	i
C[C@H](CO)N1C[C@H](C)[C@@H](CN(C)S(=O)(=O)c2ccc(F)cc2)Oc2ccc(NC(=O)CCN3CCOCC3)cc2C1=O	x	i	x	x
CCCc1cc(C(=O)Nc2ccc(C(=O)c3ccc(C)cc3)cc2)n(C)n1	100*	i	i	i
O=C(C1CCC1)N1CCN(c2ccnc3cc(Cl)ccc23)CC1	i	i	i	i
COc1ccccc1-c1ccc(SCc2cccc(C)c2)nn1	100*	i	i	i
O=C(COc1ccccc1)OCC(=O)c1ccc(S(=O)(=O)N2CCCCC2)cc1	x	i	x	x
COc1ccc(/C=C2\SC(=S)N(NC(=O)c3ccncc3)C2=O)cc1OC	i	x	i	-8*
CCCN(CC(=O)Nc1ccccc1C)C(=O)c1ccc(N2CCCCC2)c([N+](=O)[O-])c1	i	i	i	i
Cc1noc(C)c1S(=O)(=O)Nc1ccc2c(c1)C(=O)N([C@H](C)CO)C[C@H](C)[C@@H](CN(C)C(=O)NC1CCCCC1)O2	x	i	x	x
C/C(=N\NC(=O)c1ccc(CN2CCc3ccccc3C2)cc1)c1ccccc1O	100*	i	i	i
Oc1ccc(Cl)cc1Cc1cc(Cl)ccc1O	100*	i	i	i
COc1ccc(-c2ccc3c(c2)S(=O)(=O)c2cccc(C(=O)NCc4cccc(OC(F)(F)F)c4)c2C3=O)cc1OC	x	-4.6*	x	x
O=C(N/N=C/c1c(F)cccc1Cl)C(=O)N1CCCCCC1	i	i	i	i
CC(C)(C)c1ccc(C(=O)NC(=S)NNC(=O)c2cccs2)cc1	100*	i	i	i
COc1cccc(COC(=O)C2CCN(C(=O)c3ccc(F)cc3)CC2)c1OC	i	i	i	i
CCc1noc(C)c1C(=O)OCC(=O)c1ccc(NC(C)=O)cc1F	x	i	x	x
CCOC(=O)c1ccc2ncc(C(=O)OCC)c(NCCN3CCOCC3)c2c1	i	i	i	i
COc1ccc(C2CC(c3ccccc3)=NN2c2ccc(S(N)(=O)=O)cc2)cc1OC (configuration not stated)	i	-6.1*	i	i
COc1cccc(CNc2cc(CSc3ccc(Cl)cc3)nc(C)n2)c1	100*	i	i	i
Cc1cccc(-n2ncc3c2CCCC3NC(=O)C2CCOCC2)c1C (configuration not stated)	i	i	i	i
Cc1ccc(F)c(Cn2cnc3c(cnn3C(C)(C)C)c2=O)c1Cl	x	i	x	x
CSc1cccc(NC(=O)/C=C/c2cccc(Cl)c2)c1	100*	i	i	i
